ERK EGF inh: qHTS Assay for Inhibitors of the ERK Signaling Pathway using a Homogeneous Screening Assay; Stimulation with EGF; actives 0.41% (n = 130,000); AID 1454, 2008; HEK293-V1b, EGF-stimulated phospho-ERK AlphaScreen; Potency, µM (titrated, usually from 11.5 µM), inactives show top-dose activity change, negative = inhibition, most hits filed as inhibitors; active means well fitted inhibition curve with a large enough effect;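 further: plate controls were stimulated vehicle wells for no effect and unstimulated vehicle basal for full effect; nearly all actives have a fitted effect of over 55% in size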
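Concentration-response of compounds against EGF-driven ERK phosphorylation in V1b-expressing HEK293 cells; 30 min preincubation, 5 min EGF, AlphaScreen detection; Normalized to DMSO basal and 25 nM EGF.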
* = called active by the depositor; [ ] = remark or other dose. Only a selection was taken, and hits are over-represented in it overall. Potency means the concentration at half of the fitted maximal effect.

SMILES	ERK EGF inh
Cc1cc(N)c2ccccc2[n+]1CCCCCCCCCCCCCC[n+]1c(C)cc(N)c2ccccc21	28µM*
CCOC(=O)N1CCN(c2cc(NCCO)c([N+](=O)[O-])c3nonc23)CC1	0%
Cc1nc(C(=O)NC2CCOCC2)sc1C1(C)CC(c2ccccc2)=NO1 (stereo unspecified)	-1%[57.5 µM]
N#CCCN1CCCc2cc(N=Nc3ccc(C(F)(F)F)cc3)ccc21	22µM*
Cc1onc(-c2ccccc2)c1C(=O)N/N=C/c1ccc([N+](=O)[O-])s1	-6%
NNC(=O)CC(=O)NC1(Cc2ccc(O)cc2)CCCCC1	-8%
O=C(/C=C/c1cccnc1)c1cc(F)ccc1O	4%[57.5 µM]
O=C(O)c1cc([N+](=O)[O-])c(NCc2cccnc2)c([N+](=O)[O-])c1	8%
COc1ccccc1/C=C/C(C)=O	-7%
O=C(CSc1ccc2ccccc2c1)NCc1cccs1	0%
O=C(c1ccc(CSc2nc3ccncc3[nH]2)cc1)N1CCN(c2cccc(Cl)c2)CC1	18µM*
C=C[C@@]1(C)CC(=O)[C@@]2(O)[C@@]3(C)[C@@H](O)CCC(C)(C)[C@@H]3[C@H](OC(=O)CCN(C)C)[C@H](OC(C)=O)[C@@]2(C)O1	-1%
COc1ccc(-c2csc(NC(=O)c3ccccc3C(=O)O)n2)cc1	5%
COC(=O)c1ccc(C2N=C(c3cccs3)CC(c3ccccc3O)N2)cc1 (stereo unspecified)	-10%
O=C(Oc1ccc2ccc(O)cc2c1)C1CCCCC1	-5%
O=C(Nc1ccc(Cl)c(Cl)c1)Nc1cc(C(=O)NC2CC2)ccc1Cl	28µM*
O=C(Cc1ccccc1F)OCC(=O)N1CCN(C(=O)c2ccco2)CC1	0%
Cc1c(Cl)c([N+](=O)[O-])nn1CCCC(=O)N(Cc1ccccc1)Cc1ccccc1	3%
COc1ccc(N2C(=O)/C(=C3/C=CC=CN3C)SC2=S)cc1	-2%
Cc1nc2cc3sc(C)nc3cc2s1	-4%
Cc1nn(CC(=O)NCCc2ccccc2)c(C)c1[N+](=O)[O-]	-8%
C1=C(CCNc2ncnc3nc[nH]c23)CCCC1	5%
OCCCNc1nc(-c2ccccc2)nc2c1oc1ccccc12	-2%[57.5 µM]
CN1CCN(c2oc(/C=C/c3ccccc3)nc2C#N)CC1	-2%[57.5 µM]
CCCCC1=CC2=C(c3ccco3)C(=O)C(C)(OC(=O)c3ccc(OC)cc3)C(=O)C2=CN1CCCN(CC)CC (stereo unspecified)	11%[57.5 µM]
SMILES	ERK EGF inh
CC(/C=N\NC(=O)Cn1cncn1)=C/c1ccc(C(C)C)cc1	-13%[57.5 µM]
CCOC(=O)C1=C(SCC)c2cc3c(n2C1=O)CCCC3	25µM*
COC(=O)N1CCC2(CC1)CN(c1ccc(-c3ccccc3)cc1)C2	1%
COc1ccc(CNC(=O)c2cnn3c(C(F)F)cc(C)nc23)cc1	4%
O=C(Nc1ccc(S(=O)(=O)N2CCCC2)cc1)c1ccc(OCC2CCCO2)cc1 (stereo unspecified)	-1%
Cc1oc(-c2ccc(C(F)(F)F)cc2)nc1CN(Cc1ccccn1)C[C@@H]1CCC(=O)N1	-3%
CCOC(=O)N1CCN(S(=O)(=O)c2ccc(C)c([N+](=O)[O-])c2)CC1	25%
CCCCc1nc(NCCO)c(C#N)c2c1CCCC2	7%
CN1/C(=C/c2cc[n+](C)c3ccccc23)C=Cc2ccccc21	10µM*
Cc1nnc(SCc2nc3scc(-c4ccccc4)c3c(=O)[nH]2)s1	-5%[57.5 µM]
CCNc1ccc(C(=O)OCC(=O)NC(C)c2ccccc2)cc1[N+](=O)[O-] (stereo unspecified)	3%
O=C(CCNC(=O)c1ccccc1Cl)Nc1ccc(Br)c(C(F)(F)F)c1	28µM*
CCOC(=O)c1cccc(NC(=O)/C=C/c2ccc([N+](=O)[O-])cc2)c1	32µM*
O=[N+]([O-])c1ccc(COc2ccc(-c3[nH]ncc3-c3ccc(Cl)cc3)c(O)c2)cc1	6%
Cn1c(SCC(=O)c2ccc(F)cc2)nnc1-c1cccnc1	0%
C=CC[n+]1ccc(/C=C2\C=Cc3cc(C)ccc3N2CC)c2ccccc21	14µM*
Cc1nn(CC(=O)NCc2ccccc2F)c(C)c1[N+](=O)[O-]	-5%
Cc1cccc(N2CCN(Cc3cn(C)nc3-c3ccccc3F)CC2)n1	-2%
COc1ccccc1/C=C/C(=O)/C=C/c1ccccc1O	35µM*
NS(=O)(=O)c1ccc(N/N=C/c2ccc3c(c2)OCO3)c([N+](=O)[O-])c1	-2%
COC(=O)Cc1ccc2sc(-c3ccccc3)nc2c1	2%
Cc1ccc(NC(=O)c2ccc(OCC3CCCO3)cc2)cc1 (stereo unspecified)	2%
N#C/C(=C(/O)c1ccc([N+](=O)[O-])cc1)c1nnc2n1CCCCC2	0%
COc1cc(C=C2C(=O)c3ccccc3C2=O)cc(OC)c1	-3%[57.5 µM]
COc1ccccc1CNc1ncncc1-c1ccc(N(C)C)cc1	20µM*
SMILES	ERK EGF inh
Cc1cc(N)c2ccccc2n1	2%
Cc1cccc(Nc2ccc(NCc3ccccc3)nn2)c1	2%
CC(C)Oc1ccc(Nc2ncnc3ccccc23)cc1	-7%
O=S(=O)(c1ccccc1)N1CCC2(CC1)CN(C(c1ccccc1)c1ccccc1)C2	-3%
O=C1c2ccccc2-c2cccc(C(=O)N3CCCCC3)c21	-3%[57.5 µM]
COc1cc(/C=C/C(=O)OCC(=O)Nc2sc3c(c2C#N)CCC(C)C3)ccc1OCC#N (stereo unspecified)	1%
CCCCCCCCCCCCCCCC(=O)NCC(COP(=O)([O-])OCC[N+](C)(C)C)OCC (stereo unspecified)	25µM*
Cc1nn(C)cc1CN1CCCC(C(=O)c2ccc(-c3ccccc3)cc2)C1 (stereo unspecified)	-12%
CC(C)=CCc1c(O)cc2occ(-c3ccc4c(c3)OCO4)c(=O)c2c1O	22µM*
Cc1ccc(NC2=C(NC(=O)c3ccccc3)C(=O)c3ccccc3C2=O)cc1Cl	16µM*
Oc1[nH]c2ccccc2c1N=Nc1ccccc1	5%[57.5 µM]
COCCN1C(=O)/C(=C/c2ccc(N3CCCC3)cc2C)SC1=S	22µM*
CCC(C)N=Cc1c(Nc2ccccc2)nc2c(C)cccn2c1=O (stereo unspecified)	-18%[57.5 µM]
Cc1ccc(NN=C2c3ccccc3-c3ccccc32)cc1	-1%
COc1ccc(-c2cn[nH]c2C)cc1OC	-11%
N#C/C(=N\Nc1ccccc1[N+](=O)[O-])C(=N)N1CCCCC1	6%
Cc1cc(-c2ccccc2)cc(-c2ccccc2)[n+]1C	3%
CCOc1ccc(CC(=O)OCc2cc(=O)n3cc(Br)ccc3n2)cc1	0%
N#C/C(=C/c1ccc(OCc2ccc(C(=O)O)cc2)c(Br)c1)c1cccc(F)c1	-2%[57.5 µM]
COc1ccc(NC(=O)CNC(=O)c2ccc([N+](=O)[O-])cc2)cc1	5%
O=C(NC1CCCCCC1)c1ccc(=O)n(Cc2ccccc2)n1	4%
CN1CCC/C1=C/C=C1\SC(=S)NC1=O	-2%
O=C(Nc1cc(Cl)cc(Cl)c1)c1coc(=O)c(Br)c1	-2%[57.5 µM]

Screening results: PubChem BioAssay, National Center for Advancing Translational Sciences (NCATS)
